Sampled rows, rich in hits. Any-hit rate of the full collection: about 28%.
hDAT+cocaine – modulates human dopamine transporter uptake under cocaine | Q01959 | LLC-PK1 hDAT cells, [14C]-dopamine uptake with cocaine IC80; actives deviate in either direction | B-score at 10 µM | 1.3% of 110,000 active | AID 449768;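 active = Z score or B-score, a plate-position-corrected score, falls beyond the plate's 99.7% confidence bounds, in either direction; inactive = both scores lie inside the 99.7% bounds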;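 also: scored against the spread of the other compound wells on the same plate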
D1 allo mod – allosteric modulators of human D1 dopamine receptor; P21728; HEK293 D1, CRE-luciferase, dopamine EC30 potentiation; actives deviate in either direction; B-score at 10 µM; 5.9% of 58,000 active;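 active = luminescence count or its row- and column-corrected plate score outside the 99.7% band of the plate's sample wells, on either side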
Target sequence (P21728 whole entry, looked up): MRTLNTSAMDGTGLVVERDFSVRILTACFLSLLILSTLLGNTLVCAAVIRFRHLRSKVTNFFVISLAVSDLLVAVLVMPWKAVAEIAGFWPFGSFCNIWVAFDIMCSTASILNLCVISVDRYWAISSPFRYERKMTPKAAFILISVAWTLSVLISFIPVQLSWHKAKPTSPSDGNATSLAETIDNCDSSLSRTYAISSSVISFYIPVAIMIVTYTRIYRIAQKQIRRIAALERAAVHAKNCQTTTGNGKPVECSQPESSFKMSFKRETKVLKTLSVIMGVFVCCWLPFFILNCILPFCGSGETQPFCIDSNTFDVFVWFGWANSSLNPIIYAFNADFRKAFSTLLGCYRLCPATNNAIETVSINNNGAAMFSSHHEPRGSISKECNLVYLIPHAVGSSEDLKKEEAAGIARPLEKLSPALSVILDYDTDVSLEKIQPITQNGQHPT
CYP2C19 inhib – human CYP2C19 inhibition | P33261 | CYP2C19 Supersomes, luciferin-H EGE luminescence, 30 min | inhibition, % at 5 µM | 21% of 96,000 active;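 active = CYP2C19 inhibition above a set limit at 5 µM in the primary screen, cut at about 50% in these data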;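 also: plate controls were negative control wells for no effect and 2.5 mM tranylcypromine positive control for full effect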
CYP2C19 activ – increases human CYP2C19 enzyme activity | P33261 | recombinant CYP2C19, luciferin-H EGE luminescence; stronger effect = higher value; 0 = fully inhibited enzyme, 1 = untreated enzyme | activation factor at 5 µM | 96,000 tested, under 10 active | AID 1025;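 active = activation factor of at least 2 at 5 µM in the primary screen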;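 also: 0 = wells with 2.5 mM tranylcypromine and 1 = vehicle-only wells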
CYP2C9 act – CYP2C9 (human) activation | recombinant CYP2C9, luciferin-H conversion, luminescence; stronger effect = higher value; factor 1 = untreated enzyme, 0 = blocked | 1.4% of 96,000 active | activation factor at 5 µM;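 active = activation factor of 2 or more for CYP2C9 at a 5 µM dose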;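 also: 0 = sulfaphenazole-blocked wells and 1 = vehicle-only wells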
CYP2C9 inh – blocks human cytochrome P450 2C9; inhibition, % at 5 µM; AID 777; P11712; CYP2C9 Supersomes, luciferin-H conversion, luminescence; 20% of 96,000 active;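 active = blocking of liver enzyme CYP2C9 beyond about 50% at 5 µM, limit read from the data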
Active calls of the source: *.

O=C(CSCc1ccccc1)Nc1ccc(Cl)cn1 was read as hDAT+cocaine -0.00306, CYP2C19 inhib 64.5*, CYP2C19 activ 0.4, CYP2C9 act 0.3 and CYP2C9 inh 69.9*.
Screening N#C/C(=C1/CCCCCN1)c1nnc2n1CCCCC2 returned hDAT+cocaine 0.27, D1 allo mod 0.158, CYP2C19 inhib 1.9, CYP2C19 activ 1, CYP2C9 act 1 and CYP2C9 inh -3.8.
For O=C(c1ccccn1)c1conc1C(=O)c1ccc(Br)cc1 the results were hDAT+cocaine -0.0965, CYP2C19 inhib 85.8*, CYP2C19 activ 0.1, CYP2C9 act 0.4 and CYP2C9 inh 56.7*.
CCCc1nc2ccccc2c(=O)n1N was read as hDAT+cocaine 1.62, CYP2C19 inhib 4.7, CYP2C19 activ 1, CYP2C9 act 1 and CYP2C9 inh 3.8.
O=C1C=CC(O)(c2cc(=O)c3c(O)cc(O)cc3o2)C=C1 was read as hDAT+cocaine -0.4.
Cc1nn(C(C)(C)C)c(OC(=O)c2cccs2)c1S(=O)(=O)c1ccccc1 was read as hDAT+cocaine 1.45, D1 allo mod -1.39, CYP2C19 inhib 32.8, CYP2C19 activ 0.7, CYP2C9 act 0.1 and CYP2C9 inh 86.9*.
Screening O=C(Cn1cnc2ccccc2c1=O)Nc1ccc2c(c1)CCC2 returned hDAT+cocaine 0.145, D1 allo mod 0.968, CYP2C19 inhib 29.5, CYP2C19 activ 0.7, CYP2C9 act 0.6 and CYP2C9 inh 40.0.
N#Cc1nc(-c2ccc(F)cc2)oc1NCc1cccc2c1OCO2 was read as hDAT+cocaine 0.104, D1 allo mod 0.21, CYP2C19 inhib 16.8, CYP2C19 activ 0.8, CYP2C9 act 0.4 and CYP2C9 inh 63.0*.
Screening CCOc1ncccc1C(=O)OCC(=O)c1c(N)n(C)c(=O)n(C)c1=O returned hDAT+cocaine 0.815, D1 allo mod 1.25, CYP2C19 inhib -4.8, CYP2C19 activ 1, CYP2C9 act 1.3 and CYP2C9 inh -33.6.
`COC(=O)c1c(C)noc1-c1cc(C)on1` gave hDAT+cocaine -0.776, CYP2C19 inhib 13.6, CYP2C19 activ 0.9, CYP2C9 act 1.2 and CYP2C9 inh -23.6.
Screening CCOC(=O)c1c(C#N)cnn1-c1ccc(C)cc1 returned hDAT+cocaine -0.508, CYP2C19 inhib 14.0, CYP2C19 activ 0.9, CYP2C9 act 0.7 and CYP2C9 inh 29.6.
`O=C(CCCOc1ccccc1)Nc1nnc(C2CCCO2)s1` (stereo not given) gave hDAT+cocaine -0.78, CYP2C19 inhib 63.8*, CYP2C19 activ 0.4, CYP2C9 act 0.4 and CYP2C9 inh 55.5*.
Screening CC(=O)CC(C)(C)n1nnc(-c2ccccc2)n1 returned hDAT+cocaine -0.108, D1 allo mod -0.346, CYP2C19 inhib 62.5*, CYP2C19 activ 0.4, CYP2C9 act 0.9 and CYP2C9 inh 12.3.
For O=C(Nc1cc(Oc2ccccc2)cc([N+](=O)[O-])c1)C12CC3CC(C1)CC(n1cnc(Cl)n1)(C3)C2 the results were CYP2C19 inhib 53.7*, CYP2C19 activ 0.5, CYP2C9 act 0.3 and CYP2C9 inh 68.5*.
Screening O=C(CSc1ccccc1)NCc1ccco1 returned hDAT+cocaine -1.02.
`O=C1CC2(CON=C2c2ccc(F)cc2)C(=O)N1c1ccc(F)cc1` (stereo not given) gave hDAT+cocaine -0.493, D1 allo mod -0.461, CYP2C19 inhib 89.2*, CYP2C19 activ 0.1, CYP2C9 act 0.5 and CYP2C9 inh 51.4*.
`COC(=O)c1sc(NC(=O)COc2cccc3ccccc23)nc1C` gave hDAT+cocaine -0.778, CYP2C19 inhib 19.5, CYP2C19 activ 0.8, CYP2C9 act 0.7 and CYP2C9 inh 33.3.
Screening CCN(CC(=O)NC(C)C)Cc1nc2sc3c(c2c(=O)[nH]1)CCC3 returned CYP2C19 inhib 44.3, CYP2C19 activ 0.6, CYP2C9 act 0.6 and CYP2C9 inh 36.8.
`Cc1nn(C)c(C)c1NC(=O)CN1CCC(O)(c2ccc3c(c2)OCO3)CC1` gave hDAT+cocaine 0.755, D1 allo mod -0.82, CYP2C19 inhib -6.8, CYP2C19 activ 1.1, CYP2C9 act 1.1 and CYP2C9 inh -6.6.
For COc1nc(C)ccc1-c1noc(-c2ccccn2)n1 the results were hDAT+cocaine 0.573, D1 allo mod -4.06*, CYP2C19 inhib 30.2, CYP2C19 activ 0.7, CYP2C9 act 0.7 and CYP2C9 inh 27.7.
For O=C1c2ccccc2C(=O)N1Cc1ccc2c(c1)OCO2 the results were hDAT+cocaine -0.326, D1 allo mod 0.624, CYP2C19 inhib 53.5*, CYP2C19 activ 0.5, CYP2C9 act 1.4 and CYP2C9 inh -38.7.
For Cc1c(C(=O)O)oc2ccc(S(=O)(=O)N(CC(C)C)CC(C)C)cc12 the results were hDAT+cocaine 0.343, D1 allo mod -0.0485, CYP2C19 inhib -5.4, CYP2C19 activ 1.1, CYP2C9 act 0.6 and CYP2C9 inh 35.9.
Screening COc1cc(C2CC(=O)Nc3ccccc3S2)cc(OC)c1OC (stereo not given) returned hDAT+cocaine -1.43, D1 allo mod -1.77, CYP2C19 inhib 63.6*, CYP2C19 activ 0.4, CYP2C9 act 0.7 and CYP2C9 inh 34.7.
`O=S(=O)(/N=C(/Nc1ccccc1F)c1ccccc1)c1ccccc1` gave hDAT+cocaine 0.123, CYP2C19 inhib 62.8*, CYP2C19 activ 0.4, CYP2C9 act 0.6 and CYP2C9 inh 41.2.
`O=C1CS/C(=C\[N+](=O)[O-])N1c1ccc(OC(F)(F)F)cc1` gave hDAT+cocaine -0.501, CYP2C19 inhib 37.5, CYP2C19 activ 0.6, CYP2C9 act 1 and CYP2C9 inh -3.1.
CCN(CCNC(=O)c1cc(C)nn1-c1ccccc1)c1ccccc1 was read as hDAT+cocaine -1.06, D1 allo mod -0.297, CYP2C19 inhib 79.4*, CYP2C19 activ 0.2, CYP2C9 act 0.8 and CYP2C9 inh 16.5.
`C=CCSc1nnc(-c2ccncc2)n1-c1ccc(OCC)cc1` gave hDAT+cocaine 0.809, D1 allo mod 0.029, CYP2C19 inhib 99.2*, CYP2C19 activ 0, CYP2C9 act 0.5 and CYP2C9 inh 54.1*.
Screening Cc1cc(C)n(-c2nncn2/N=C/c2ccccc2F)n1 returned hDAT+cocaine 0.922, D1 allo mod -0.142, CYP2C19 inhib -8.9, CYP2C19 activ 1.1, CYP2C9 act 1.1 and CYP2C9 inh -10.0.
`O=C(NCC1CCCO1)c1ccc2c(c1)S(=O)(=O)c1ccccc1C2=O` (stereo not given) gave hDAT+cocaine -0.916.
For CCC(C)N1CC(O)=C(c2nc3ccccc3[nH]2)C1=N (stereo not given) the results were hDAT+cocaine 0.93, D1 allo mod -0.598, CYP2C19 inhib 84.3*, CYP2C19 activ 0.2, CYP2C9 act 0.6 and CYP2C9 inh 37.7.
`COc1cccc(OCCOc2ccccc2OC(C)C)c1` gave hDAT+cocaine 0.325, CYP2C19 inhib 90.1*, CYP2C19 activ 0.1, CYP2C9 act 0.8 and CYP2C9 inh 21.6.
